# From the supplement of paper PMC8975748
# Structures can show the parent of a compound that is named as a salt. ± gives the standard deviation of the averaged measurements.
# Experiments:
# [1] = system: Saccharomyces cerevisiae BY4741 SeMeCo community; experiment: mean cell size (pixel area) (pixels); higher = larger cells; conditions: 10 µM; 24 h; SM minimal medium
# Procedure, shortened: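 A fluorescent Saccharomyces cerevisiae BY4741 community carrying four plasmids was used, with each plasmid complementing one auxotrophy and bearing a fluorescent marker. An overnight preculture at OD600 = 1.0 was diluted to OD600 = 0.3, and 70 µl went into 384-well plates acoustically predosed with drug (final 10 µM) in SM medium for 24 h. After paraformaldehyde fixation, cells were imaged by automated confocal microscopy and analysed in Harmony, giving the mean cell pixel area per well. Each value is the average of 3 replicates. Same SeMeCo high-content imaging drug screen: Selleck FDA-approved drugs at 10 µM, 24 h in SM medium, 384-well plates, 3 replicates.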
# [2] = system: Saccharomyces cerevisiae BY4741 SeMeCo community; experiment: z-score of prototroph abundance vs DMSO median; higher = larger share of this subpopulation than in DMSO controls; conditions: 10 µM; 24 h; SM minimal medium; subpopulation (auxotrophy): Prototroph
# Procedure, shortened: (§1)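 Scoring was based on each subpopulation's abundance, expressed as a z-score against the vehicle-well median. A Saccharomyces cerevisiae BY4741 community with four plasmids, each restoring one auxotrophy and encoding a distinct fluorescent protein, was pre-grown overnight to OD600 1.0, diluted to 0.3, and added at 70 µl to 384-well plates acoustically predosed with library drugs (10 µM final). It then grew 24 h in minimal SM medium before paraformaldehyde fixation and automated confocal microscopy, with single-auxotroph fluorescent strains setting thresholds and autofluorescence correction.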
# [3] = system: Saccharomyces cerevisiae BY4741 SeMeCo community; experiment: z-score of subpopulation abundance vs DMSO median, subpopulation auxotrophic for M; higher = larger share of this subpopulation than in DMSO controls; conditions: 10 µM; 24 h; SM minimal medium; subpopulation (auxotrophy): M
# Procedure, shortened: as §1
# [4] = system: Saccharomyces cerevisiae BY4741 SeMeCo community; experiment: z-score of subpopulation abundance vs DMSO median, subpopulation auxotrophic for L; higher = larger share of this subpopulation than in DMSO controls; conditions: 10 µM; 24 h; SM minimal medium; subpopulation (auxotrophy): L
# Procedure, shortened: as §1
# [5] = system: Saccharomyces cerevisiae BY4741 SeMeCo community; experiment: z-score of subpopulation abundance vs DMSO median, subpopulation auxotrophic for U; higher = larger share of this subpopulation than in DMSO controls; conditions: 10 µM; 24 h; SM minimal medium; subpopulation (auxotrophy): U
# Procedure, shortened: as §1
# [6] = system: Saccharomyces cerevisiae BY4741 SeMeCo community; experiment: z-score of subpopulation abundance vs DMSO median, subpopulation auxotrophic for H; higher = larger share of this subpopulation than in DMSO controls; conditions: 10 µM; 24 h; SM minimal medium; subpopulation (auxotrophy): H
# Procedure, shortened: as §1
# [7] = system: Saccharomyces cerevisiae BY4741 SeMeCo community; experiment: z-score of subpopulation abundance vs DMSO median, subpopulation auxotrophic for LU; higher = larger share of this subpopulation than in DMSO controls; conditions: 10 µM; 24 h; SM minimal medium; subpopulation (auxotrophy): LU
# Procedure, shortened: as §1
# [8] = system: Saccharomyces cerevisiae BY4741 SeMeCo community; experiment: z-score of subpopulation abundance vs DMSO median, subpopulation auxotrophic for LM; higher = larger share of this subpopulation than in DMSO controls; conditions: 10 µM; 24 h; SM minimal medium; subpopulation (auxotrophy): LM
# Procedure, shortened: as §1
# [9] = system: Saccharomyces cerevisiae BY4741 SeMeCo community; experiment: z-score of subpopulation abundance vs DMSO median, subpopulation auxotrophic for HM; higher = larger share of this subpopulation than in DMSO controls; conditions: 10 µM; 24 h; SM minimal medium; subpopulation (auxotrophy): HM
# Procedure, shortened: as §1
# [10] = system: Saccharomyces cerevisiae BY4741 SeMeCo community; experiment: z-score of subpopulation abundance vs DMSO median, subpopulation auxotrophic for HU; higher = larger share of this subpopulation than in DMSO controls; conditions: 10 µM; 24 h; SM minimal medium; subpopulation (auxotrophy): HU
# Procedure, shortened: as §1
# [11] = system: Saccharomyces cerevisiae BY4741 SeMeCo community; experiment: z-score of subpopulation abundance vs DMSO median, subpopulation auxotrophic for UM; higher = larger share of this subpopulation than in DMSO controls; conditions: 10 µM; 24 h; SM minimal medium; subpopulation (auxotrophy): UM
# Procedure, shortened: as §1
# [12] = system: Saccharomyces cerevisiae BY4741 SeMeCo community; experiment: z-score of subpopulation abundance vs DMSO median, subpopulation auxotrophic for HL; higher = larger share of this subpopulation than in DMSO controls; conditions: 10 µM; 24 h; SM minimal medium; subpopulation (auxotrophy): HL
# Procedure, shortened: as §1
# [13] = system: Saccharomyces cerevisiae BY4741 SeMeCo community; experiment: z-score of subpopulation abundance vs DMSO median, subpopulation auxotrophic for HLU; higher = larger share of this subpopulation than in DMSO controls; conditions: 10 µM; 24 h; SM minimal medium; subpopulation (auxotrophy): HLU
# Procedure, shortened: as §1
# [14] = system: Saccharomyces cerevisiae BY4741 SeMeCo community; experiment: z-score of subpopulation abundance vs DMSO median, subpopulation auxotrophic for HLM; higher = larger share of this subpopulation than in DMSO controls; conditions: 10 µM; 24 h; SM minimal medium; subpopulation (auxotrophy): HLM
# Procedure, shortened: as §1
# [15] = system: Saccharomyces cerevisiae BY4741 SeMeCo community; experiment: z-score of subpopulation abundance vs DMSO median, subpopulation auxotrophic for HUM; higher = larger share of this subpopulation than in DMSO controls; conditions: 10 µM; 24 h; SM minimal medium; subpopulation (auxotrophy): HUM
# Procedure, shortened: as §1
# [16] = system: Saccharomyces cerevisiae BY4741 SeMeCo community; experiment: z-score of subpopulation abundance vs DMSO median, subpopulation auxotrophic for HLUM; higher = larger share of this subpopulation than in DMSO controls; conditions: 10 µM; 24 h; SM minimal medium; subpopulation (auxotrophy): HLUM
# Procedure, shortened: as §1
# [17] = system: Saccharomyces cerevisiae BY4741 SeMeCo community; experiment: z-score of subpopulation abundance vs DMSO median, subpopulation auxotrophic for LUM; higher = larger share of this subpopulation than in DMSO controls; conditions: 10 µM; 24 h; SM minimal medium; subpopulation (auxotrophy): LUM
# Procedure, shortened: as §1
SMILES,mean cell size [1],z-score of prototroph abundance [2],z-score of subpopulation abundance [3],z-score of subpopulation abundance [4],z-score of subpopulation abundance [5],z-score of subpopulation abundance [6],z-score of subpopulation abundance [7],z-score of subpopulation abundance [8],z-score of subpopulation abundance [9],z-score of subpopulation abundance [10],z-score of subpopulation abundance [11],z-score of subpopulation abundance [12],z-score of subpopulation abundance [13],z-score of subpopulation abundance [14],z-score of subpopulation abundance [15],z-score of subpopulation abundance [16],z-score of subpopulation abundance [17]
CO[C@@H]1[C@@H](OC(N)=O)[C@@H](O)[C@H](Oc2ccc3c(O)c(NC(=O)c4ccc(O)c(CC=C(C)C)c4)c(=O)oc3c2C)OC1(C)C [Novobiocin Sodium],12.7 ± 0.19,-1.53,-0.26,-0.72,0.65,1.97,0.73,-0.47,1.59,2.61,0.58,1.28,1.49,0.81,2.57,0.56,
O=c1n(CCCN2CCN(c3cccc(Cl)c3)CC2)nc2ccccn12 [Trazodone HCl],12.6 ± 0.15,-0.06,2.19,-1.59,-0.6,-0.86,-0.97,-0.41,0.92,0.33,0.22,-0.82,-0.83,0.04,0.45,-0.57,
CC[N+](C)(C)c1cccc(O)c1 [Edrophonium chloride],12.28 ± 0.12,,0.34,-0.53,1.2,-1.41,1.17,-0.05,-0.15,-0.07,0.7,-0.46,-0.56,-0.47,0.76,0.62,
Cc1ncc([N+](=O)[O-])n1CC(C)O (stereo not drawn) [Secnidazole],12.4 ± 0.14,,-0.32,-0.91,1.82,-0.22,0.55,-0.67,-0.21,0.82,0.75,-0.51,0.35,-0.55,0.55,-0.46,-0.06
CC(=O)N[C@H]1[C@H]([C@H](O)[C@H](O)CO)OC(C(=O)O)=C[C@@H]1NC(=N)N [Zanamivir],11.9 ± 0.17,-0.31,0.82,1.27,-1.03,0.63,-0.15,1.52,0.87,-0.41,-0.2,,0.56,0.19,0.23,0.38,
CCCc1nc(C)c2c(=O)nc(-c3cc(S(=O)(=O)N4CCN(CC)CC4)ccc3OCC)[nH]n12 [Vardenafil HCl Trihydrate],12.53 ± 0.092,,0.64,0.04,1.19,0.41,0.67,-1.19,0.87,1.92,,-0.13,0.57,-0.16,0.81,0.24,-0.24
CN1CCCN=C1/C=C/c1cccc(O)c1 [Oxantel Pamoate],12.6 ± 0.29,,1.17,-0.58,-1.1,0.29,-0.45,-0.51,-0.6,-0.96,-1.73,-0.28,-0.35,-0.2,-1.13,-0.41,-1.13
CC(C)NNC(=O)c1ccncc1 [Iproniazid],12.4 ± 0.22,,-0.2,-0.39,1.2,0.01,1.04,0.08,-0.24,0.46,0.66,-0.1,0.8,-0.85,0.2,0.07,0.03
C=C[C@]1(C)C[C@@H](OC(=O)CS[C@@H]2C[C@H]3CC[C@@H](C2)N3C)[C@]2(C)[C@H](C)CC[C@]3(CCC(=O)[C@H]32)[C@@H](C)[C@@H]1O [Retapamulin],12.42 ± 0.093,-0.09,-0.9,-0.16,0.79,-0.84,1.21,0.32,-0.99,0.72,,,0.45,-0.52,0.06,0.65,0.62
CCOc1cc(N)c(Cl)cc1C(=O)NCC1CN(Cc2ccc(F)cc2)CCO1 (stereo not drawn) [Mosapride],12.5 ± 0.23,0.05,0.39,-0.65,-0.39,0.06,0.77,-0.41,-0.23,0.02,,,-0.42,0.45,0.4,0.05,-0.04
OCCOCCN1CCN(C2=Nc3ccccc3Sc3ccccc32)CC1 [Quetiapine Fumarate],12.42 ± 0.12,-0.49,0.24,0.37,,-0.24,-0.19,0.32,0.13,-0.61,0.49,-0.06,0.76,0.55,0.19,0.41,0.86
CCCc1nn(C)c2c(=O)[nH]c(-c3cc(S(=O)(=O)N4CCN(C)CC4)ccc3OCC)nc12 [Sildenafil Citrate],12.4 ± 0.22,0.12,0.03,-0.61,0.43,-0.22,0.51,-0.26,0.01,-0.23,0.49,-0.89,0.14,-0.32,-0.06,-0.32,
CO[C@H]1O[C@@H]2O[C@@]3(C)CC[C@H]4[C@H](C)CC[C@@H]([C@H]1C)[C@@]24OO3 [Artemether],12.05 ± 0.027,,-4.52,-0.43,0.63,2.67,-0.14,-1.32,-2,0.26,-0.57,-0.28,-0.85,-0.27,-0.53,0.11,-0.58
C[N+]1(C)[C@@H]2CC[C@H]1C[C@@H](OC(=O)C(O)c1ccccc1)C2 (stereo partly drawn) [Homatropine Methylbromide],12.4 ± 0.32,0.29,-0.38,-0.63,0.46,-1.04,0.06,-1,-0.7,0.05,,,0,-0.66,0.4,-0.38,-0.14
